# Rows were chosen to be rich in hits. Some 4.6% of all compounds tested hit in one or more screens of this group.
# D1 antag = blocks dopamine activation of the human D1 receptor; HEK293 TREx D1 cells, calcium flux, dopamine EC80; active compounds read low; activity change, negative = inhibition, % at 10 µM; 360,000 tested, 3.2% active; in the data active means activity change below about -30%; further: on the % scale 0 is the no-effect control and ±100 the full control effect
# Target sequence (P21728 whole entry, looked up): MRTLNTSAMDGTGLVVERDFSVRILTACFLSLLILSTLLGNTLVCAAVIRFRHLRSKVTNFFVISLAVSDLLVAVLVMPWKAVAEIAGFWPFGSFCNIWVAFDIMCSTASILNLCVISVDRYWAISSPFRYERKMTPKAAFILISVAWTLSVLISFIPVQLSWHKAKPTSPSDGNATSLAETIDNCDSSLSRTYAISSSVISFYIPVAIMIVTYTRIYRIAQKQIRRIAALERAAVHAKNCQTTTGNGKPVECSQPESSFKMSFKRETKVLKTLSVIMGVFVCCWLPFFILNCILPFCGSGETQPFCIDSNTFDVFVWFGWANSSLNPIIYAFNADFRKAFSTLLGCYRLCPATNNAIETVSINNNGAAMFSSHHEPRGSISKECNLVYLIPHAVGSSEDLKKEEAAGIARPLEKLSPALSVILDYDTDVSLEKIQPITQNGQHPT
#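 After overnight tetracycline induction at 30 C, force-coupled D1 HEK293 cells took up a no-wash calcium dye at room temperature. Compounds were added and monitored 180 s, and the response to EC80 dopamine was then recorded.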
# Epigenetic reg = derepresses silenced GFP reporter in murine cells. murine LDR cells, GFP reporter derepression, 30 h. Potency, µM (doses to about 53.9 µM), without a hit: at the top dose GFP activation, most hits filed as activators. 280,000 tested, 0.2% active. AID 1865; active means well fitted activation curve with a large enough effect; further: potency means the concentration at half of the fitted maximal effect; % of control where 0% means no effect; nearly all actives have a fitted effect of over 60% in size
#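 Derepression of a silenced CMV-GFP reporter in murine LDR cells is scored by enumerating GFP-positive cells with a laser-scanning microplate cytometer after 30 hours of treatment at 37 C.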
# D1 ag = activates the human D1 dopamine receptor | P21728 | HEK293 T-REx D1 cells, calcium flux, agonist mode | activation, % at 2 µM | 360,000 tested, 1% active; further: 0% is about no effect
#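 Tetracycline-induced HEK293 TREx D1 cells, force-coupled to calcium signalling, were dye-loaded with a no-wash calcium kit. Compound was pin-added after a 10 s baseline. Fluorescence was read kinetically at 1 cycle/s for 180 s, with calcium rises flagged as agonism.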
# D1 PAM = enhances dopamine response at the human D1 receptor | HEK293 TREx D1 cells, calcium flux, dopamine EC20 potentiation | potentiation, % at 10 µM | 360,000 tested, 0.036% active; in the data active means potentiation above about 30%; further: 0% is about no effect
# TRHR enhancer = TRH receptor (human) allosteric enhancement | P34981 | TRHR cells, fluo-8 calcium fluorescence, EC20 TRH enhancement | enhancement, % at 2 µM | 360,000 tested, 0.66% active; in the data active means enhancement above about 30%; further: 0% is about no effect
#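 TRHR-expressing cells loaded with fluo-8 calcium dye were read kinetically (ex 480/em 530) during compound addition, then stimulated with an EC20 of TRH (10 nM final). Enhancement of the Gq-mediated intracellular calcium response was scored.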
# TRHR ag = agonists of human TRH receptor. P34981. TRHR cells, calcium flux fluo-8, FDSS agonist mode. activation, % at 2 µM. 360,000 tested, 0.18% active; further: 0% is about no effect
#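 Fluo-8-loaded TRHR cells; 10 s baseline, compound added, kinetic Ca2+ fluorescence read 1/s, agonist mode.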
# An asterisk follows results filed as active; ? = inconclusive; . = no result shown; ! = a repeat was not active; [ ] = another dose, or the depositor's remark. Unless noted, no stated cut-off is given here; in the data, active means activation above about 30%; inactive means the rest.
SMILES,D1 antag,Epigenetic reg,D1 ag,D1 PAM,TRHR enhancer,TRHR ag
OCCN1CCN(CCCN2c3ccccc3Sc3ccc(Cl)cc32)CC1,-83*,1%,12,-6,1,2
CCCCC(=O)Nc1ccc(C(=O)Nc2ccc(OC)cc2[N+](=O)[O-])cc1,-18,?,41*,-2,8,13
Cc1ccc(N2CC(NC(=O)C3CCCCC3)CC2=O)cc1C (centres undefined),.,3%,-1,-1,1,0
COc1cccc(N2C(=O)CC(Nc3ccc(N4CCOCC4)cc3)C2=O)c1 (centres undefined),-17,-1%,1,-6,-6,0
Cc1ccc(C)c(NC(=O)CSc2nc(=O)n(Cc3ccccn3)c3c2CCC3)c1,.,2%,-2,1,2,0
CCCn1cc(CN2CCN(Cc3ccc(C)o3)C(CCO)C2)c(C)n1 (centres undefined),-36*,-1%,1,1,17,0
COc1ccc(S(=O)(=O)n2nc(-n3c(C)ccc3C)c3c(F)cccc32)cc1OC,-34*,-1%,9,-11,1,-1
CN(C)c1ccc(CNC(=O)c2cccn2-c2nnc(N3CCCCC3)s2)cc1,3,1%,2,3,-5,0
CC(C)NC(=O)CCCc1cn(C)c2ccccc12,-2,1%,2,1,-3,0
COc1ccc(NC(=O)COC(=O)c2ccc(-n3cnnn3)cc2)cc1Cl,-10,.,7,-4,31*,0
COC(=O)c1ccc(Sc2ccc(C)cc2)c(N)c1,-36*,-1%,10,-11,-4,-1
CCOC(=O)c1cccc(NC(=O)CC(c2ccc(F)cc2)N2Cc3ccccc3C2=O)c1 (centres undefined),-1,7%,1,1,-3,0
O=C(O)c1ccccc1NS(=O)(=O)c1cccc2ccccc12,.,-4%,.,.,.,.
CCN(Cc1ccccc1)S(=O)(=O)c1ccc(S(=O)(=O)N2CCN(C)CC2)cc1,-1,-1%,3,-3,-5,0
Cc1cc(Nc2cccc(C(F)(F)F)c2)nc2ccc(NC(=O)c3cccc(Cl)c3)cc12,-6,0%,-1,-2,7,1
COc1cccc(CNCCNC(=O)c2nonc2N)c1,0,-1%,4,-4,19,1
Cc1cc(-c2csc3nc[nH]c(=S)c23)cc(C)c1C,-49*,0%,17,-5,-7,-2
O=S(=O)(Nc1cccc2ccccc12)c1ccc2ccccc2c1,-14,.,4,-6,7,0
COc1cc(/C=C2\SC(=Nc3ccc(Cl)c(C(=O)O)c3)NC2=O)c(Br)c(Br)c1O,36,.,324*,21,93*,212*
COc1ccc(OC)c2c1C(=O)c1ccccc1C2=O,-1,-2%,31*,0,-4,35*
O=C(N/N=C/c1cc([N+](=O)[O-])ccc1O)c1c[nH]c2ccccc12,-15,3%,0,-5,6,0
Cc1ccc(-n2ncc3c(N4CCC(C(N)=O)CC4)ncnc32)c(C)c1,-13,2%,0,-6,15,0
CC(NCC(O)COc1ccc(Br)cc1)c1ccccc1 (centres undefined),-14,.,7,-10,1,2
O=C(Nc1nccs1)c1cccc(N2C(=O)c3cccc4c([N+](=O)[O-])ccc(c34)C2=O)c1,-19,13µM*,2,-4,12,9
CCOC(=O)c1c(S(=O)(=O)N2CCCC(C(=O)NCc3ccccc3OC)C2)c(C)n(C)c1C (centres undefined),5,4%,1,-2,3,-1
SMILES,D1 antag,Epigenetic reg,D1 ag,D1 PAM,TRHR enhancer,TRHR ag
Cc1cc(C)cc(NC(=O)Cn2cc(S(=O)(=O)NC(C)(C)C)c(S(=O)(=O)NC(C)(C)C)c2)c1,-12,-1%,3,-3,11,1
Cc1nn2c(-c3cccc(NC(=O)c4ccc(Cl)cc4)c3)nnc2c2ccccc12,4,-1%,0,-3,42*,-1
CCN(CC(=O)Nc1cccc(F)c1)Cc1nc2ccccc2c(=O)[nH]1,5,-5%,14,-7,-1,0
CCN1CCN(c2cc(N3CCc4ccccc4C3)c(F)cc2[N+](=O)[O-])CC1,-40*,-1%,6,-9,2,1
COc1ccccc1C1CC(c2cccc(NS(C)(=O)=O)c2)=NN1S(=O)(=O)c1ccccc1 (centres undefined),-4,.,9,-4,31*,0
COc1cc(/C=C/C(=O)OCC(=O)c2ccc3c(c2)NC(=O)CO3)ccc1OC(F)F,-9,.,5,.,0,0
Cc1ccc(NC(=O)C2CCC(CNS(=O)(=O)c3csc(C(N)=O)c3)CC2)cc1Cl (centres undefined),-4,-3%,3,-4,10,0
O=C(Cc1cccc(C(F)(F)F)c1)Nc1cccc(S(=O)(=O)N2CCCC2)c1,-41*,.,11,-10,-5,-1
Cc1ccsc1C1C=C(c2cccc(Br)c2)Nc2ncnn21 (centres undefined),7,-1%,43*,-1,-2,24
CC(C)C(=O)Nc1nnc(S(=O)(=O)N(C)Cc2ccc(F)cc2)s1,-7,-2%,1,-2,2,1
CCC(=O)O[C@@H]1[C@H](C)O[C@H](O[C@H]2[C@@H](N(C)C)[C@H](O)[C@@H](O[C@@H]3[C@@H](CC=O)C[C@@H](C)[C@@H](O)/C=C\C=C/C[C@@H](C)OC(=O)C[C@@H](OC(=O)CC)[C@H]3OC)O[C@H]2C)C[C@]1(C)O,.,0%[16.9 µM],.,.,.,.
CC(C)[C@H](NC(=O)OC(C)(C)C)[C@@H](O)CC(=O)C(C)(C)C,.,0%[10.1 µM],.,.,.,.
COc1ccc(S(=O)(=O)N(CC(=O)N2CCCC2)Cc2ccccc2)cc1,4,0%,1,-3,-5,0
CCc1cccc(NC(=O)CN(c2ccc(C)cc2)S(=O)(=O)c2cccs2)c1,10,3%,12,-2,10,0
CC1=C(C(=O)NCc2cccc(F)c2)C2(CCCCCC2)OC1=O,1,-1%,2,2,4,-1
Cc1c(Cl)cccc1Nc1nc(N)nc(CSc2nc3ccccc3s2)n1,-44*!,-2%,4,-2,0,1
CC(=O)c1ccc(NC(=O)CN(C)S(=O)(=O)c2cccc3nsnc23)cc1,-1,-1%,2,3,8,-1
O=C(C[n+]1cc(-c2ccc(Cl)cc2)n2c1CCC2)Nc1nc(-c2ccccc2)cs1,-61*,0%,3,-10,0,0
